From PubChem BioAssay
Activity calls are given as the source filed them.

Experiments:
[1] = tested on: Wnt5a (protein binding on small-molecule microarray); experiment: small molecules binding Wnt5a protein – biophysical, small-molecule microarray, 635/667 nm fluorescence, primary screen (AID 1142); details: 635 nm fluorescence, higher = more signal;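 also: fluorescence read at 667 nm with signal to noise per printed feature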
[2] = ATP-based viability of Huh7 replicon cells – cell-based, CellTiter-Glo luminescence, basal, 48 h, cytotoxicity control for HCV replication inhibitor project, primary screen (AID 1143); details: higher = more signal, called active from +8 up or from −8 down;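 also: Huh7 hepatoma cells carrying a hepatitis C replication reporter with no stimulus; test concentration not given here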
[3] = basal CRE-LacZ reporter activity in PC12 – cell-based, unstimulated, primary screen (AID 1145); details: no forskolin, luminescence, 4.5 h, higher = more signal, called active from +8 up or from −8 down
[4] = forskolin-driven CRE-LacZ activity in PC12 – cell-based, CRE-LacZ reporter, forskolin-stimulated, primary screen (AID 1146); details: luminescence, 4.5 h, higher = more signal, called active from +8 up or from −8 down;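 also: PC12 cells with 6xCRE LacZ reporter stimulated by forskolin 10 µM; beta-galactosidase reporter signal reflecting CREB driven transcription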
[5] = target: Streptavidin (Streptomyces avidinii) (UniProt P22629); experiment: compounds binding control protein streptavidin – biophysical, small-molecule microarray, 635/667 nm fluorescence, artefact control for SMM compound annotation, primary screen (AID 1147); details: higher = more signal;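 also: signal reflects streptavidin binding to arrayed compounds as a control protein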
Chain of Streptavidin (Streptomyces avidinii) (P22629 whole entry, looked up): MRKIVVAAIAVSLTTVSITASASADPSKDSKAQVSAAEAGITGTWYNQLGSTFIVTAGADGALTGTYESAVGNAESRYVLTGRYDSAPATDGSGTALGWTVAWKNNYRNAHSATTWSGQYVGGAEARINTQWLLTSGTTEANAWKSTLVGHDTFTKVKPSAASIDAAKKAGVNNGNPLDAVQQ

[6] = probe aInhba binding on compound microarray – biochemical, small-molecule microarray, 635/667 nm fluorescence, primary screen (AID 1148); details: higher = more signal;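 also: score merges 667nm spot fluorescence with signal-to-noise for antibody binding to printed compounds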
Torsin-1A (Homo sapiens) [7] = target: Torsin-1A (Homo sapiens) (UniProt O14656); experiment: TOR1A wild-type binding on microarray – cell lysate, small-molecule microarray, lysate, 635/667 nm, primary screen (AID 1149); details: COS7 hTOR1A-WT lysate, 635 nm fluorescence, higher = more signal
Chain of Torsin-1A (Homo sapiens) (O14656 whole entry, looked up): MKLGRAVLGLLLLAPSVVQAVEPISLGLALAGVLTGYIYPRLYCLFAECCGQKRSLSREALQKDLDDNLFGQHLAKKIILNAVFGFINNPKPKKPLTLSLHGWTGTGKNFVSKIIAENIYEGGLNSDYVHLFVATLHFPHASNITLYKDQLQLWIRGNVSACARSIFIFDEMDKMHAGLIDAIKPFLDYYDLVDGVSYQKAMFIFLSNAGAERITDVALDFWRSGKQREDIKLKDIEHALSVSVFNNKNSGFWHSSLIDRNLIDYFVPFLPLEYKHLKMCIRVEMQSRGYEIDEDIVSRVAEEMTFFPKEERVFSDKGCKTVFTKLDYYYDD

Torsin-1A (Homo sapiens) [8] = target: Torsin-1A (Homo sapiens) (UniProt O14656); experiment: torsin A mutant lysate binding on microarrays – cell lysate, small-molecule microarray, COS7 lysate, 635/667 nm fluorescence, primary screen (AID 1150); details: COS7 hTOR1A mutant lysate, 635 nm fluorescence, higher = more signal;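 also: score pools 667 nm emission and signal to noise measuring lysate protein binding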
[9] = tested on: Sonic hedgehog protein (Shh); experiment: Sonic hedgehog microarray binding compounds – biochemical, small-molecule microarray, 635/667 nm fluorescence, primary screen (AID 1151); details: 635 nm fluorescence, higher = more signal;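 also: Shh protein binding to compounds spotted on small-molecule microarray slides; score combines spot fluorescence intensity with signal-to-noise across triplicate slides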
[10] = optical density shifts of acrAB sulA E. coli – strain DRC41, OD650, 48 h, E. coli filamentation inducer project, primary screen (AID 1152); details: higher = more signal, called active from +8 up or from −8 down;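 also: E. coli MC1000 strain DRC41 lacking acrAB efflux pump and sulA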
[11] = probe aLefty1 binding on compound microarray – biochemical, small-molecule microarray, 635/667 nm fluorescence, primary screen (AID 1153); details: higher = more signal;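 also: score merges spot fluorescence with signal-to-noise ratio from the scanned slide images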
[12] = plasmodial surface anion channel blockers, osmotic lysis – cell-based, P. falciparum Indochina, OD700, 1 h, primary screen (AID 1154); details: P. falciparum Indochina infected RBC osmotic lysis, higher = more signal, called active from +8 up or from −8 down
[13] = plasmodial surface anion channel blockers, osmotic lysis – cell-based, P. falciparum Indochina, OD700, 2 h, primary screen (AID 1155);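 also: lysis reports solute entry through the parasite surface anion channel PSAC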; details: P. falciparum Indochina infected erythrocytes, higher = more signal, called active from +8 up or from −8 down
[14] = changes in parasitized red cell lysis, either direction – P. falciparum Indochina, OD700, 3 h, PSAC antagonist project, primary screen (AID 1156); details: P. falciparum-infected erythrocytes, osmotic lysis, higher = more signal, called active from +8 up or from −8 down
[15] = plasmodial surface anion channel blockers, osmotic lysis – cell-based, P. falciparum Indochina, OD700, 18 h, primary screen (AID 1157); details: P. falciparum Indochina infected erythrocytes, osmotic lysis OD700, 18 h; higher = more signal, called active from +8 up or from −8 down
[16] = S6 kinase pathway phospho-S6 level changes – cell-based, A549, cytoblot, luminescence, serum-stimulated, primary screen (AID 1158); details: 5 h, higher = more signal;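 also: serum-stimulated A549 lung adenocarcinoma cells; signal is phosphorylated S6 detected by cytoblot immunostaining with HRP secondary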
[17] = target: NADPH oxidase 2 (Homo sapiens) (UniProt P04839); experiment: compounds shifting NOX2 Amplex Red fluorescence – cell-based, HEK293-NOX2, PMA-stimulated, NOX inhibitor project, primary screen (AID 1159); details: 45 min, higher = more signal, called active from +8 up or from −8 down; also: test concentration not given here
Chain of NADPH oxidase 2 (Homo sapiens) (P04839 whole entry, looked up): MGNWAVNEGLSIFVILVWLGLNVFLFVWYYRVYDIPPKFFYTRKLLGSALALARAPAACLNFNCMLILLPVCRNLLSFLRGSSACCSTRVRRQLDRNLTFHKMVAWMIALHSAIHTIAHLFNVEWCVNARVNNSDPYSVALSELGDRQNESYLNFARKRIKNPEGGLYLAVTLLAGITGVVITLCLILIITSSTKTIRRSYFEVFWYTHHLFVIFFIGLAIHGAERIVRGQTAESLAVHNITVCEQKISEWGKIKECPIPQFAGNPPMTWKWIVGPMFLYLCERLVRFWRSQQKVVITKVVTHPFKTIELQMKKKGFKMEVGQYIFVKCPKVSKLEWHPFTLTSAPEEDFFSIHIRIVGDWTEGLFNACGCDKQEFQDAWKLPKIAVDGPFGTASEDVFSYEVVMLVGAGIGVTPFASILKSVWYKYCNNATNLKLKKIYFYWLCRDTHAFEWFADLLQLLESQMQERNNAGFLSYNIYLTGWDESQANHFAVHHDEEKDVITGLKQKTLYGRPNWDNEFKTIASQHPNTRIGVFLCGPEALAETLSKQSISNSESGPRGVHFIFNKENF

[18] = target: NADPH oxidase 4 (Homo sapiens) (UniProt Q9NPH5); experiment: compounds shifting NOX4 Amplex Red fluorescence – cell-based, HEK293-NOX4, tetracycline-induced, NOX inhibitor project, primary screen (AID 1160); details: HEK293-NOX4, Amplex Red H2O2 fluorescence, 45 min; higher = more signal, called active from +8 up or from −8 down
Chain of NADPH oxidase 4 (Homo sapiens) (Q9NPH5 whole entry, looked up): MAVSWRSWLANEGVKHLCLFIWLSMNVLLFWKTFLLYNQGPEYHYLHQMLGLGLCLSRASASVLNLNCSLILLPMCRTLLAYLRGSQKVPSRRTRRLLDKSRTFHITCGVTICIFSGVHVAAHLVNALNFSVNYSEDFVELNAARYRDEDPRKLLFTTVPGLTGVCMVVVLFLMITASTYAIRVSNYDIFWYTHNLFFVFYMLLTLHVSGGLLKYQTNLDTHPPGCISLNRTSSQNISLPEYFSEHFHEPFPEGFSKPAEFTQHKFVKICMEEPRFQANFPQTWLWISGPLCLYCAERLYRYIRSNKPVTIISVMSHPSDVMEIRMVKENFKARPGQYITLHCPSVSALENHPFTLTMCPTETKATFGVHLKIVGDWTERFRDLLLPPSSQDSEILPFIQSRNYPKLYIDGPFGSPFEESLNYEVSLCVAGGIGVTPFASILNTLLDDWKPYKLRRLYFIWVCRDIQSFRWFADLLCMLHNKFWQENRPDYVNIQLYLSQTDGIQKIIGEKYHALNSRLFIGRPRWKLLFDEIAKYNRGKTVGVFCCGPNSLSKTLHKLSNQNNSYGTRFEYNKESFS

[19] = target: NADPH oxidase 5 (Homo sapiens) (UniProt Q96PH1); experiment: compounds shifting NOX5 Amplex Red fluorescence – cell-based, HEK293-NOX5, NOX inhibitor project, primary screen (AID 1161); details: HEK293-NOX5, ionomycin, 45 min, higher = more signal
Chain of NADPH oxidase 5 (Homo sapiens) (Q96PH1 whole entry, looked up): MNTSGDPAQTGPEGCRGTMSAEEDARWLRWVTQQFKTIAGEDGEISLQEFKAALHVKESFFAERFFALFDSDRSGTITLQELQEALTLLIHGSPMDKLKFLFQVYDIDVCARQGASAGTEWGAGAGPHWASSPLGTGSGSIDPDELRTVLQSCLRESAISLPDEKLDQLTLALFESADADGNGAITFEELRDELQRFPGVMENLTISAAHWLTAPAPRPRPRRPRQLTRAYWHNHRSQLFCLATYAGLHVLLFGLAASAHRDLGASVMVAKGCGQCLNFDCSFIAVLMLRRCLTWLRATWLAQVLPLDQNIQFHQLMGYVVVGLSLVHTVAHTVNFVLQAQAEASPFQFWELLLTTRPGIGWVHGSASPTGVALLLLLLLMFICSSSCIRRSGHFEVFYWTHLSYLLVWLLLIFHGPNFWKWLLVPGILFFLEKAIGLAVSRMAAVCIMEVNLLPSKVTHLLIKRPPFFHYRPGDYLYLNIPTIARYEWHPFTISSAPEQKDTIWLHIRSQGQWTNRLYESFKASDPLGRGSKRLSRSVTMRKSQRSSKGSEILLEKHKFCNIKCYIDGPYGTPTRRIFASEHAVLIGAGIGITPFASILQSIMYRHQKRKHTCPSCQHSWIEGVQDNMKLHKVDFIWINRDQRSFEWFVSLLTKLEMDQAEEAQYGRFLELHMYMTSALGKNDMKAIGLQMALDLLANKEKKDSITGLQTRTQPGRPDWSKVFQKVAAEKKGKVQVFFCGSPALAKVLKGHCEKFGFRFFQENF

[20] = compound effects on lung adenocarcinoma cell viability – A549, calcein-AM fluorescence, 48 h, basal, profiling panel (AID 1162); details: higher = more signal; also: test concentration not given here

| SMILES | composite z-score [1] | z-score [2] | z-score [3] | z-score [4] | composite z-score [5] | composite z-score [6] | composite z-score (Torsin-1A (Homo sapiens) [7]) | composite z-score (Torsin-1A (Homo sapiens) [8]) | composite z-score [9] | z-score [10] | composite z-score [11] | z-score [12] | z-score [13] | z-score [14] | z-score [15] | z-score [16] | z-score [17] | z-score [18] | z-score [19] | z-score [20] |
| --- | --- | --- | --- | --- | --- | --- | --- | --- | --- | --- | --- | --- | --- | --- | --- | --- | --- | --- | --- | --- |
| CCCCC(=C=CC[C@@H](O)c1ccc(OCCO)cc1)C[C@@H](O)c1cc(Cl)cc(Cl)c1O | 0.145 | -2.71 (inactive) | 14.3 (active) | -2.04 (inactive) | 0.414 | 0.0536 | -0.0726 | 1.01 | 0.184 | 1.55 (inactive) | -0.147 | 20.3 (active) | 4.24 (inactive) | 1.41 (inactive) | 0.159 (inactive) | 0.903 | 0.444 (inactive) | 0.55 (inactive) | -1.14 | 2.24 |
| CCCNC(=O)[C@@H]1c2ccccc2C(=O)N(Cc2cc(C(F)(F)F)cc(C(F)(F)F)c2)[C@H]1c1ccc(CO)cc1 | 0.311 | -2.67 (inactive) | 0.649 (inactive) | -1.13 (inactive) | -0.555 | -0.157 | -0.0027 | 0.19 | 1 | 1.63 (inactive) | 0.233 | 3.17 (inactive) | 1.07 (inactive) | -0.631 (inactive) | 0.77 (inactive) | 0.488 | 0.602 (inactive) | -0.772 (inactive) | 0.69 | 1.16 |
| CC(C)(C)OC(=O)CC[C@]1(C(=O)NCc2ccccc2)COC(c2ccc(OCCCO)cc2)=N1 | 0.433 | -1.47 (inactive) | 1.7 (inactive) | -1.32 (inactive) | 0.74 | -0.0308 | -0.208 | 1.11 | -0.743 | 2.02 (inactive) | 0.0738 | 18.7 (active) | 1.92 (inactive) | 1.99 (inactive) | -1.39 (inactive) | 0.719 | 0.117 (inactive) | 0.804 (inactive) | -1.01 | 0.661 |
| CC(C)CNC(=O)[C@@H]1c2ccccc2C(=O)N(Cc2ccc(OC(F)(F)F)cc2)[C@H]1c1ccc(CO)cc1 | 0.314 | -2.27 (inactive) | -0.646 (inactive) | -1.28 (inactive) | 0.941 | 0.25 | 0.864 | 0.72 | 2.02 | 3.99 (inactive) | 0.315 | 2.06 (inactive) | -0.18 (inactive) | 0.209 (inactive) | -0.657 (inactive) | 1.69 | -1.43 (inactive) | 0.925 (inactive) | 1.57 | 2.26 |
| C=CCNC(=O)[C@H]1[C@@H]2C(=O)O[C@@H](c3ccccc3)[C@@H](c3ccccc3)N2[C@@H](c2ccc(OCCO)cc2)[C@]12C(=O)Nc1ccc(C#CCCO)cc12 | -0.09 | -2.34 (inactive) | 0.0384 (inactive) | 0.8 (inactive) | -0.0494 | -0.0639 | 0.234 | 0.21 | 1.06 | 2.32 (inactive) | 0.0793 | 4.5 (inactive) | -0.407 (inactive) | -0.144 (inactive) | -2.03 (inactive) | 2.16 | 2.4 (inactive) | 1.18 (inactive) | 0.572 | 0.109 |
| COC(=O)C(CC#Cc1ccc2c(c1)[C@]1(C(=O)N2)[C@H](c2ccccc2OCCO)N2[C@H](c3ccccc3)[C@H](c3ccccc3)OC(=O)[C@H]2[C@@H]1C(=O)N1CCCCCCC1)C(=O)OC | 2.33 | -2.45 (inactive) | 0.212 (inactive) | -0.706 (inactive) | 3.71 | 2.15 | 2.87 | 3.23 | 1.32 | 1.02 (inactive) | 2.82 | 0.867 (inactive) | 0.71 (inactive) | 0.776 (inactive) | 0.51 (inactive) | 0.67 | 0.797 (inactive) | 0.68 (inactive) | 2.04 | 0.447 |
| COC(=O)c1c(CC[C@@H](CO)NC(=O)Nc2ccc(OC)cc2)oc(C(=O)Cc2ccccc2)c1C(=O)OC | 0.0603 | 0.566 (inactive) | 9.58 (active) | -0.453 (inactive) | 0.652 | -0.0531 | 0.462 | 0.943 | 0.97 | 1.7 (inactive) | -0.147 | 3.06 (inactive) | 1.01 (inactive) | 0.681 (inactive) | 0.458 (inactive) | -0.0632 | 1.31 (inactive) | 0.649 (inactive) | -2.22 | -1.27 |
| CC(C)C(=C=CC[C@@H](O)c1ccc(CO)o1)CCO | 0.502 | -0.105 (inactive) | 0.681 (inactive) | -1.82 (inactive) | -0.294 | -0.0986 | 1.65 | 0.289 | 1.48 | 1.38 (inactive) | -0.147 | 1.95 (inactive) | 0.236 (inactive) | 0.311 (inactive) | 0.0124 (inactive) | -0.109 | 1.62 (inactive) | 1.64 (inactive) | 1.49 | 2.76 |
| CCCCCCC#C[Si](O[C@H](c1ccccc1)c1cn(Cc2ccccc2)nn1)(C(C)C)C(C)C | -0.0163 | -1.53 (inactive) | -1.23 (inactive) | -1.35 (inactive) | 0.239 | -0.128 | 0.122 | 0.345 | 0.609 | 3.05 (inactive) | -0.101 | 1.66 (inactive) | -0.226 (inactive) | -0.0275 (inactive) | -0.327 (inactive) | 0.35 | -0.941 (inactive) | 0.369 (inactive) | -1.87 | 1.68 |
